The source of these data is PubChem BioAssay AID372 (MTDP, 2006).

Molecules are shown by their SMILES. Hit rate of the full screen: of about 100,000 compounds, about 770 (0.77%) were called active. Rule as the data show it: active = inhibition above about 50%; inactive = the rest. Only a selection was taken, and actives are over-represented in it overall.

For this assay, the target named is Gag-Pol polyprotein (Human immunodeficiency virus type 1 group M subtype B (isolate HXB2)) (UniProt P04585). In words: RNase H inhibition, HIV 1 Gag Pol polyprotein, FRET biochemical assay, screening (AID 372). The note with it: HIV-1 RT RNase H, FRET RNA/DNA substrate fluorescence; at 10 µM; stronger effect = higher value.
In general, inhibition refers to the drop in the measured response relative to a control, in per cent. Consider `Cc1c(N2C(=O)S/C(=C\c3cccc([N+](=O)[O-])c3)C2=O)c(=O)n(-c2ccccc2)n1C`, for which the inhibition is 59% (active).

In the case of `COC(=O)C1=C(C)NC(C)=C(C(=O)OC)C1c1cn(-c2ccccc2)nc1-c1ccco1`, the inhibition is 4% (inactive).

For the compound `COCCOC(=O)c1ccc(NC(=O)C(C)Oc2ccc(Cl)cc2C)cc1` (centres undefined), the inhibition was 11% (inactive).

As for `COc1ccc(C(=O)CSc2nnc(-c3ccccc3)n2-c2ccc(Cl)cc2)cc1`, the inhibition is 6% (inactive).

Take `O=C(COc1ccc(Cl)cc1Cl)Nc1ccc(O)c(-c2nc3ccccc3s2)c1`: the inhibition was 61% (active).

In the case of `O=C1NC(=S)NC(=O)C1=Cc1ccc(OCc2ccccc2Cl)cc1`, the inhibition is 35% (inactive).

Regarding `COc1ccc(-c2n[nH]c(=S)n2/N=C/c2ccccc2Br)cc1`, the inhibition is 12% (inactive).

As to `COc1ccc(C(=O)NC(=S)Nc2cc(-c3nc4ccccc4s3)ccc2Cl)cc1OC`, the inhibition was 10% (inactive).

Take `COc1ccc(OCC(=O)Nc2ccc3oc(-c4ccncc4)nc3c2)cc1`: the inhibition was 14% (inactive).

In the case of `O=C(N/N=C\c1ccc[nH]1)c1cccc2c3c([nH]c12)CCCC3`, the inhibition is 24% (inactive).

Turning to `CCOC(=O)C1CCCN(C(=O)N2CCOCC2)C1` (centres undefined), the inhibition is 12% (inactive).

Turning to `CCOC(=O)c1ccc(NC(=O)c2ccc([N+](=O)[O-])o2)cc1`, the inhibition was 50% (active).

In the case of `O=C(NC(=S)Nc1ccc(S(=O)(=O)Nc2nccs2)cc1)c1sc2ccccc2c1Cl`, the inhibition is 70% (active).

Consider `Cc1cccc(N2C(=O)c3ccc(-c4nc5ccccc5c(=O)o4)cc3C2=O)c1C`, for which the inhibition is 10% (inactive).

`O=C(CCc1ccccc1)Nc1sc2c(c1C(=O)O)CCCC2`: the inhibition is 4% (inactive).

In the case of `O=C(/C=C/c1ccc(-c2ccc(Cl)cc2Cl)o1)c1ccccc1`, the inhibition was 13% (inactive).

For the compound `Cc1ccccc1N=C(NOCc1ccc(Cl)cc1Cl)c1nonc1N`, the inhibition was 13% (inactive).

As to `CCOC(=O)c1c(NC(=O)c2cc(-c3ccc(C)c(C)c3)nc3ccccc23)sc(C(N)=O)c1C`, the inhibition is 5% (inactive).

As for `O=C(Nc1c(C(=O)Nc2ccc(Br)cc2)cnn1-c1ccccc1)c1ccco1`, the inhibition was 8% (inactive).

Take `COc1ccc(-c2nc3cc(NC(=O)c4ccc(C)c([N+](=O)[O-])c4)ccc3o2)cc1`: the inhibition is 61% (active).

Take `O=C(Nc1ccc2nn(-c3ccccc3)nc2c1)c1ccc([N+](=O)[O-])cc1`: the inhibition was 12% (inactive).

On to `COc1ccccc1CNc1cccc(F)c1`, for which the inhibition is 0% (inactive).

Turning to `O=C(Nc1ccc(Cl)c(Cl)c1)OCCOc1ccccc1`, the inhibition was 50% (active).

As to `CCCc1cc2c(-c3ccccc3)cc(=O)oc2cc1OCC(=O)O`, the inhibition is 9% (inactive).

With `COc1ccc(CNC(=O)c2ccc(Cl)c(Cl)c2)cc1`, the inhibition was 8% (inactive).

As for `CC(Nc1cc(Cl)ccc1[N+](=O)[O-])c1ccc(Br)cc1` (centres undefined), the inhibition is 54% (active).

Take `Cc1ccc(C(=O)O)cc1NC(=O)C1CC=CCC1C(=O)O` (centres undefined): the inhibition was 10% (inactive).

In the case of `C=CC(=O)NC1(CCC)CCCCC1`, the inhibition is 11% (inactive).

As for `COc1ccc(C2/C(=C(/O)c3ccc(Cl)cc3)C(=O)C(=O)N2CCCC(=O)O)cc1` (centres undefined), the inhibition was 4% (inactive).

In the case of `Cc1cc2nn(-c3ccc(Cl)cc3)nc2cc1NC(=O)c1ccccc1C`, the inhibition was 36% (inactive).

As for `O=C1/C(=C\c2ccc(O)cc2)SC(=S)N1Cc1ccccc1`, the inhibition is 46% (inactive).

On to `COc1ccc(N(CC(=O)NCCSCc2ccccc2Cl)S(C)(=O)=O)cc1`, for which the inhibition is 22% (inactive).

Consider `CCOc1ccc(OCCOCCOc2ccccc2Cl)cc1`, for which the inhibition is 8% (inactive).

For the compound `Cc1cc2nc(-c3cccc(NC(=O)/C=C/c4ccco4)c3)oc2cc1C`, the inhibition was 12% (inactive).

Consider `C/C(=N/NC(=O)c1ccc2c(c1)OCO2)c1ccc(Br)s1`, for which the inhibition was 13% (inactive).

With `CC(C)(C)NC(=O)C(=O)N/N=C/c1cccc2ccccc12`, the inhibition is 10% (inactive).

Turning to `CCOc1ccc(C(=O)NC(=S)Nc2ccc([N+](=O)[O-])cc2OC)cc1Cl`, the inhibition is 50% (active).

In the case of `CCOC(=O)C1=C(C)N=c2s/c(=C\c3ccc(-c4ccc(Br)cc4[N+](=O)[O-])o3)c(=O)n2C1c1ccccc1` (centres undefined), the inhibition is 48% (inactive).

Consider `CS/C(N)=N\N=C\c1cc([N+](=O)[O-])ccc1O`, for which the inhibition is 18% (inactive).

For the compound `N#CC1=C(N)Oc2cc(N)ccc2C1c1cccc(Oc2ccccc2)c1` (centres undefined), the inhibition was 5% (inactive).

`CCN(CC)c1ccc(N2C(=O)/C(=C\c3ccc(C)o3)SC2=S)cc1`: the inhibition is 3% (inactive).

For `Cc1ccc(-c2nc3ccccc3s2)cc1NC(=O)COc1ccccc1`, the inhibition is 10% (inactive).

As for `C=CCNC(=O)Nc1ccc2nc(-c3ccccc3)c(-c3ccccc3)nc2c1`, the inhibition is 15% (inactive).

Take `CCOc1ccc(C(=O)NC(=S)Nc2cc(-c3nc4cc(C)ccc4o3)ccc2Cl)cc1`: the inhibition was 60% (active).

`Cc1ccc(-c2nc3ccccc3o2)cc1NC(=O)c1cccc(Cl)c1Cl`: the inhibition is 43% (inactive).

On to `O=C(Nc1ccccc1C#Cc1ccccc1)C(c1ccccc1)c1ccccc1`, for which the inhibition is 8% (inactive).

For the compound `COc1ccc(C2=C(c3ccc(OC)cc3)C3(c4ccccc4)C(=O)C2(c2ccccc2)C2C(=O)N(c4ccc(Br)cc4)C(=O)C23)cc1` (centres undefined), the inhibition was 42% (inactive).

Regarding `O=C(Cn1cc(/C=C2/C(=O)NC(=O)N(c3cccc(Cl)c3)C2=O)c2ccccc21)Nc1ccccc1`, the inhibition is 32% (inactive).

Take `Cc1cc2ncn(CC(O)COc3ccc(C(=O)O)cc3)c2cc1C` (centres undefined): the inhibition is 0% (inactive).

For the compound `Cc1c(-c2ccc(/C=N/N=C3/NC(=O)CS3)o2)ccc([N+](=O)[O-])c1C`, the inhibition is 45% (inactive).

For `O=C(COc1cccc(Cl)c1)N/N=C\c1ccc(O)cc1`, the inhibition was 1% (inactive).

In the case of `COc1cc(C(=O)Nc2ccc(/C=C/C(=O)c3ccccc3)cc2)cc(OC)c1OC`, the inhibition was 63% (active).

For `CN(CCO)c1nc(-c2ccccc2)c2cc(Cl)ccc2n1`, the inhibition is 50% (active).

`COc1ccc(CCNC(=O)COc2ccc(Br)cc2Cl)cc1OC`: the inhibition was 53% (active).

In the case of `CCSc1nnc(NC(=O)COc2ccc(Cl)cc2Cl)s1`, the inhibition is 22% (inactive).

On to `Cc1sc(NC(=O)c2ccco2)c(C#N)c1C`, for which the inhibition was 7% (inactive).

As to `CNC(=O)c1ccc(N(C)S(=O)(=O)c2ccccc2)cc1`, the inhibition is 2% (inactive).

As for `O=C(CC1SC(=Nc2ccccc2)N(c2ccccc2)C1=O)Nc1ccc(F)cc1` (centres undefined), the inhibition is 14% (inactive).

Take `COc1ccc2ccccc2c1-c1cc(C(=O)N/N=C/c2ccc(C)cc2)[nH]n1`: the inhibition was 13% (inactive).

Consider `CC(=O)c1ccc(NC(=S)NC(=O)c2ccc(Br)cc2)cc1`, for which the inhibition is 0% (inactive).

Regarding `CCCN(CCC)CCCNC(=O)/C=N\O`, the inhibition was 6% (inactive).

Turning to `COc1ccc(/C=C2\SC(=S)N(c3cccc(F)c3)C2=O)cc1O`, the inhibition is 7% (inactive).

`O=C1S/C(=C/c2cccc(O)c2)C(=O)N1c1ccccc1`: the inhibition is 24% (inactive).

As for `CC(C)c1ccc(OCC(=O)Nc2ncc(S(=O)(=O)c3ccc([N+](=O)[O-])cc3)s2)cc1`, the inhibition is 58% (active).

For the compound `CCOC(=O)c1sc(N/N=C/c2ccccc2O)nc1C`, the inhibition was 58% (active).

For the compound `Cc1sc(NC(=O)c2cc(Cl)ccc2Cl)c(C#N)c1C`, the inhibition was 4% (inactive).

As to `COc1ccc(OC)c(NC(=O)c2ccc(Cl)cc2)c1`, the inhibition was 8% (inactive).

On to `COc1ccc(CCNC(=O)C(=O)Nc2ccccc2)cc1`, for which the inhibition is 11% (inactive).

Take `Cc1ccc(N=C2NC(=O)/C(=C/c3ccccc3)S2)cc1`: the inhibition is 9% (inactive).

As to `CCCOc1ccccc1/C=N/NC(N)=O`, the inhibition is 0% (inactive).

As to `C=CCn1cc(/C=c2\sc3n(c2=O)C(c2ccc(SC)cc2)C(C(=O)OCC)=C(C)N=3)c2ccccc21` (centres undefined), the inhibition is 24% (inactive).

Turning to `COc1ccc([N+](=O)[O-])cc1NCc1ccccc1F`, the inhibition was 12% (inactive).

Consider `O=C1C=CC(=O)N1c1ccc(-c2cc(-c3ccccc3)nc(-c3ccc(N4C(=O)C=CC4=O)cc3)n2)cc1`, for which the inhibition is 54% (active).

`Cc1cc2nc(-c3ccc(NC(=O)c4cccnc4)cc3O)oc2cc1C`: the inhibition was 12% (inactive).

Turning to `Cc1ccc(C(=O)N2CCc3ccccc32)cc1[N+](=O)[O-]`, the inhibition is 5% (inactive).

As for `O=C1C=CC(=NS(=O)(=O)c2ccccc2)C=C1`, the inhibition is 56% (active).

On to `NC(N)=N/N=C/c1ccccc1OS(=O)(=O)c1ccccc1`, for which the inhibition is 0% (inactive).

As for `CC(C)(C)c1cc(CCC(=O)NCCN2C(=O)c3ccccc3C2=O)cc(C(C)(C)C)c1O`, the inhibition is 2% (inactive).

Turning to `COc1ccc(C(=O)NC(=S)Nc2cc(-c3nc4ccccc4s3)ccc2C)cc1`, the inhibition was 1% (inactive).

As for `O=C1NC(=O)N(Cc2ccco2)C(=O)/C1=C/c1ccc(OCCOc2ccccc2)cc1`, the inhibition was 13% (inactive).

As to `Cc1ccc(-c2n[nH]c(=S)n2/N=C/c2ccc(O)cc2O)cc1`, the inhibition was 8% (inactive).

Consider `CCOC(=O)c1ccc(Nc2cc(-c3ccccc3)ncn2)cc1`, for which the inhibition was 18% (inactive).

As for `COc1cc(NC(=O)c2cc(Cl)ccc2OC)ccc1NC(=O)c1cc2ccccc2o1`, the inhibition is 55% (active).

As to `O=C(N/N=C/c1ccc(Cl)c([N+](=O)[O-])c1)c1cc2ccccc2o1`, the inhibition is 59% (active).

`CCSc1nc(-c2ccccc2)nc(C(Cl)Cl)n1`: the inhibition was 25% (inactive).

As for `COc1ccccc1CNC(=O)c1cccc(N(C)C)c1`, the inhibition was 56% (active).

Consider `O=C(NC(=S)Nc1cc([N+](=O)[O-])ccc1Cl)c1ccccc1Br`, for which the inhibition was 18% (inactive).

Take `O=C1N=c2ccc(Br)cc2=C1c1sc(=O)n(-c2ccc(O)cc2)c1O`: the inhibition is 41% (inactive).

As to `CCOc1ccccc1NC(=O)CSCc1ccc(Cl)cc1Cl`, the inhibition is 48% (inactive).
